In PubChem BioAssay AID602144 (Vanderbilt Specialized Chemistry Center, 2011):
Unmarked numbers belong to inactive results. Activity calls are given as the source filed them. Cut-off read from the data, not from the text of the source: active = remaining activity below about 50%; inactive = the rest.

What follows are compounds tested against Phospholipase D1 (Homo sapiens) (UniProt Q13393) (assay: PLD1 inhibitors in cells, Calu-1 cells, single concentration (AID 602144;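 note: tested at 200 nM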)). Settings: cellular PLD1 activity, active compounds read low.
Sequence of Phospholipase D1 (Homo sapiens) (Q13393 whole entry, looked up): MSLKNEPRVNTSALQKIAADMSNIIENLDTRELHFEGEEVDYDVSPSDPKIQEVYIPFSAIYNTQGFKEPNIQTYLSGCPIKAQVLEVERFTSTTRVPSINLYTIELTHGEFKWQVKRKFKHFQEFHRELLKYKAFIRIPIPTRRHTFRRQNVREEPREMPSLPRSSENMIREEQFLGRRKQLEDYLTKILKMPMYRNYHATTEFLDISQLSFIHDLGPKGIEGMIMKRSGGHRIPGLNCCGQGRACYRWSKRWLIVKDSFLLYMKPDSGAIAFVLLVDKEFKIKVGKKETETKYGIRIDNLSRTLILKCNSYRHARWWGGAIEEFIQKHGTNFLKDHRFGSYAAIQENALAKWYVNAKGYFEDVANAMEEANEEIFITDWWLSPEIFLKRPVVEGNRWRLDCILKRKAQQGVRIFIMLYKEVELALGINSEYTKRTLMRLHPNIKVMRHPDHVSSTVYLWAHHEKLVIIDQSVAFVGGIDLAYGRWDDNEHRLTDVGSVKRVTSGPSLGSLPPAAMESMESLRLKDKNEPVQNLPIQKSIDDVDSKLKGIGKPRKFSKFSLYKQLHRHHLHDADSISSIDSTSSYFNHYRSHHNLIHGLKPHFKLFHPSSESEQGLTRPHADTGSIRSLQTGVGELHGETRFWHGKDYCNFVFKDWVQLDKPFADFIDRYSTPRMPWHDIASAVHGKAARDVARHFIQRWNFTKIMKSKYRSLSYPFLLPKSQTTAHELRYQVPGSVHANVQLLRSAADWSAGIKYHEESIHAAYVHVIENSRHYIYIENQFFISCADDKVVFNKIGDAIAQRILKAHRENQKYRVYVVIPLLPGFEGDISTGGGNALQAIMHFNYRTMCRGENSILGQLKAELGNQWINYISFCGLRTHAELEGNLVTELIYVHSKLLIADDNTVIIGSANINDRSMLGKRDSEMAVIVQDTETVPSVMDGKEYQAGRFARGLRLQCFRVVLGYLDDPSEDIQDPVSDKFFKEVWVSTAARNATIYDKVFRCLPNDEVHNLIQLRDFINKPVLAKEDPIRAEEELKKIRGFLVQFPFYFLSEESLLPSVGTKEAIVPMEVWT
Sequence of Phospholipase D1 (Homo sapiens) (Q13393 whole entry, looked up): as above

| Compound | remaining activity |
| --- | --- |
| COc1cc(C(=O)NCCN2CCC3(CC2)C(=O)NCN3c2ccccc2)ccc1N | 103% |
| Cc1ccccc1C(=O)N(CCN1CCC2(CC1)C(=O)NCN2c1cccc(F)c1)C(=O)c1ccccc1C | 105% |
| O=C(c1ccc2ccccc2c1)N1CC(N2CCC(n3c(=O)[nH]c4ccccc43)CC2)C1 | 108% |
| CC(C)(C)C(=O)NCCN1CCC2(CC1)C(=O)NCN2c1cccc(F)c1 | 71.8% |
| O=C(NCCCCCCN1CCC2(CC1)C(=O)NCN2c1ccccc1)c1ccc2ccccc2c1 | 131% |
| O=C(NCCN1CCC2(CC1)C(=O)NCN2c1cccc(F)c1)c1ccc(F)nc1 | 117% |
| O=C(NCCN1CCC2(CC1)C(=O)NCN2c1cccc(Br)c1)c1ccc2ccccc2c1 | 76.6% |
| CN(CCN1CCC2(CC1)C(=O)NCN2c1ccccc1)C(=O)c1ccc2ccccc2c1 | 84.1% |
| O=C(NCCN1CCC2(CC1)C(=O)NCN2c1ccc(Br)cc1)c1ccc(F)cc1 | 78.5% |
| O=C(NCCN1CCC2(CC1)C(=O)NCN2c1ccc(Br)cc1)c1ccc2ccccc2c1 | 92.7% |
| O=C(c1cnc2ccccc2c1)N1CC(N2CCC3(CC2)C(=O)NCN3c2ccccc2)C1 | 106% |
| O=C(NCCN1CCC2(CC1)C(=O)NCN2c1ccccc1)c1ccc(-c2ccccc2)o1 | 132% |
| O=C(c1cnc2ccccc2c1)N1CCC[C@@H]1CN1CCC2(CC1)C(=O)NCN2c1ccccc1 | 107% |
| O=C(NCCN1CCC2(CC1)C(=O)NCN2c1ccc(Br)cc1)c1cnc2ccccc2c1 | 94.1% |
| O=C(NCCN1CCC2(CC1)C(=O)NCN2c1ccc(F)c(F)c1)c1ccc2ccccc2c1 | 84.3% |
| O=C(NCCN1CCC2(CC1)C(=O)NCN2c1ccc(Cl)cc1)c1ccc(Cl)cc1 | 103% |
| O=C(NCCN1CCC2(CC1)C(=O)NCN2c1ccc(Cl)cc1)c1ccc2ccccc2c1 | 103% |
| O=C(NCCN1CCC2(CC1)C(=O)NCN2c1ccc(F)c(F)c1)c1cnc2ccccc2c1 | 91.3% |
| O=C(NCCN1CCC2(CC1)C(=O)NCN2c1ccc(F)c(F)c1)c1ccc(Cl)cc1 | 94.9% |
| O=C(NCCCN1CCC2(CC1)C(=O)NCN2c1ccccc1)c1cnc2ccccc2c1 | 99% |
| O=C(NCCN1CCC2(CC1)C(=O)NCN2c1cccc(F)c1)C1CCCCC1 | 102% |
| CC(C)[C@@H](CN1CCC2(CC1)C(=O)NCN2c1ccccc1)NC(=O)c1cc2cc(F)ccc2[nH]1 | 6.9% (active) |
